# Laboratory results reported in PubChem BioAssay (EPA / NIEHS).
# Inconclusive results are not listed. Activity calls are given as the source filed them. The calls were made as follows: active = hit-call score of the fitted dose curve at least 0.9, where 1 is the maximum; inconclusive = response in the unintended direction; inactive = score below 0.9.
# Experiments:
# [1] = target: rat Somatostatin Receptor (SST), Sstr1 (gene 25033) (UniProt P28646); assay: NVS_GPCR_rSST: NovaScreen (NVS) G Protein-Coupled Receptor Assay for rat Somatostatin Receptor (SST) (AID 2283314)
# In short: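 Single-concentration duplicate screen (25 uM), then concentration-response up to 50 uM for chemicals passing a threshold such as 30% inhibition. Membranes came from rat forebrain. Binding was measured 1 h post-dose by filter radiodetection and scintillation, relative to DMSO.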
# [2] = target: mouse Cholecystokinin, CCK2 Receptor (CCKB), Cckbr (gene 12426) (UniProt P56481); assay: NVS_GPCR_mCKKBCentral: NovaScreen (NVS) G Protein-Coupled Receptor Assay for mouse Cholecystokinin, CCK2 Receptor (CCKB) (AID 2283293)
# In short: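 Mouse forebrain membrane preparation incubated 2 h with chemical and radioligand; bound radioactivity counted after filtration. Single-concentration duplicate screen at 25 uM, then concentration series to 50 uM max for hits, DMSO as baseline.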
# Adra2b (gene 24174) = Adra2b (gene 24174) (UniProt P19328); assay: NVS_GPCR_rmAdra2B: NovaScreen (NVS) G Protein-Coupled Receptor Assay for hybird cells Adrenergic, Alpha 2B Receptor (Adra2B) (AID 2283306)
# In short: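 Compounds screened first at 25 uM in duplicate, with actives followed up in concentration-response; specific radioligand displacement from hybrid neuroglioma/blastoma cell membrane preparations measured by filter scintillation counting after 1 h, normalized to DMSO.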
# [3] = target: rat Serotonin, 5-Hydroxytryptamine Receptor (5HT), Non-Selective Binding, Htr1a (gene 24473) (UniProt P19327); assay: NVS_GPCR_r5HT_NonSelective: NovaScreen (NVS) G Protein-Coupled Receptor Assay for rat Serotonin, 5-Hydroxytryptamine Receptor (5HT), Non-Selective Binding (AID 2283295)
# In short: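 Rat cortex membrane preparation incubated 1 h with radioligand and test chemical; bound radioactivity counted after filtration. Screening began in duplicate at 25 uM with concentration-series follow-up; fitting relative to DMSO.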
# [4] = target: rat Adrenergic Receptor, Alpha 2 (Adra2), Non-selective Binding, Adra2a (gene 25083) (UniProt P22909); assay: NVS_GPCR_rAdra2_NonSelective: NovaScreen (NVS) G Protein-Coupled Receptor Assay for rat Adrenergic Receptor, Alpha 2 (Adra2), Non-selective Binding (AID 2283299)
# In short: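 Filter-based scintillation counting of radioligand binding to rat cortical membrane receptors, measured 1.25 hours post-dosing; loss of signal versus DMSO indicates displacement. Initial single-concentration duplicate at 25 uM, then concentration series.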
# [5] = target: guinea pig Serotonin, 5-Hydroxytryptamine Receptor 4 (5HT4), HTR4 (gene 100135548) (UniProt O70528); assay: NVS_GPCR_g5HT4: NovaScreen (NVS) G Protein-Coupled Receptor Assay for guinea pig Serotonin, 5-Hydroxytryptamine Receptor 4 (5HT4) (AID 2283294)
# In short: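 Compounds first screened in duplicate at 25 uM, actives followed up in concentration series. Binding measured as displacement of specific radioligand from guinea pig striatal membranes, 1 h, filter-based scintillation read-out versus DMSO baseline.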
# [6] = target: rat Adrenergic, Alpha 1A Receptor (Adra1A), Adra1a (gene 29412) (UniProt P43140); assay: NVS_GPCR_rAdra1A: NovaScreen (NVS) G Protein-Coupled Receptor Assay for rat Adrenergic, Alpha 1A Receptor (Adra1A) (AID 2283296)
# In short: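 Filter radiodetection after 1 h competitive binding on CEC-pretreated rat cortical membranes. Duplicate single-point screening at 25 uM; active chemicals retested across concentration series.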
# [7] = tested on: rat Adrenergic, Alpha 1B Receptor (Adra1B), gene 24173; assay: NVS_GPCR_rAdra1B: NovaScreen (NVS) G Protein-Coupled Receptor Assay for rat Adrenergic, Alpha 1B Receptor (Adra1B) (AID 2283297)
# In short: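 Filter-binding radioligand competition on membranes from rat liver, read after 1 h by scintillation counting. Single-concentration duplicate screen at 25 uM, followed by concentration-response on actives, normalised to DMSO.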
# [8] = target: rat Gamma-Aminobutyric Acid Type B Receptor (GABBR), Gabbr1 (gene 81657) (UniProt Q9Z0U4); assay: NVS_GPCR_rGABBR: NovaScreen (NVS) G Protein-Coupled Receptor Assay for rat Gamma-Aminobutyric Acid Type B Receptor (GABBR) (AID 2283301)
# In short: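 Rat cortical membrane preparation, competitive radioligand binding for 1 h with filtration and scintillation readout. Actives from duplicate single-point 25 uM screening proceeded to concentration series with 50 uM top concentration.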
# [9] = target: rat Histamine Receptor (H3), Hrh3 (gene 85268) (UniProt Q9QYN8); assay: NVS_GPCR_rH3: NovaScreen (NVS) G Protein-Coupled Receptor Assay for rat Histamine Receptor (H3) (AID 2283303)
# In short: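 Filter-binding radioligand competition on rat forebrain membranes, 1 h incubation; compounds screened at 25 µM in duplicate and followed in concentration series to 50 µM, loss of bound signal vs DMSO.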
# [10] = target: Metabotropic glutamate receptor 1 (Rattus norvegicus) (UniProt P23385); assay: NVS_GPCR_rmMGluR1: NovaScreen (NVS) G Protein-Coupled Receptor Assay for rat Glutamate Metabotropic Receptor 1 (MGluR1) (AID 2283305)
# In short: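 Binding to native receptor from rat cerebellum extract, measured as displacement of a radioligand (scintillation counting, filter separation) after 1 hour. Compounds tested at 25 uM in duplicate, then titrated to a 50 uM maximum.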
# [11] = target: rat Glutamate Metabotropic Receptor 5 (MGluR5), Grm5 (gene 24418) (UniProt P31424); assay: NVS_GPCR_rmMGluR5: NovaScreen (NVS) G Protein-Coupled Receptor Assay for rat Glutamate Metabotropic Receptor 5 (MGluR5) (AID 2283307)
# In short: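 Compounds first screened in duplicate at 25 uM, then in concentration series up to 50 uM if over threshold. Radioligand displacement on rat whole-brain membranes, filtration and scintillation counting after 1.5 h; binding loss relative to DMSO.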
# [12] = target: rat Neurokinin-3 Receptor (NK3), Tacr3 (gene 24808) (UniProt P16177); assay: NVS_GPCR_rNK3: NovaScreen (NVS) G Protein-Coupled Receptor Assay for rat Neurokinin-3 Receptor (NK3) (AID 2283310)
# In short: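 Filter-based radioligand displacement on rat cortex membrane preparations, read by scintillation 2 h post-dose. Chemicals first tested in duplicate at 25 uM; actives followed up in concentration series with a 50 uM maximum.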
# [13] = target: rat Opioid Receptor, Non-selective Sodium (Na+) Binding, Oprm1 (gene 25601) (UniProt P33535); assay: NVS_GPCR_rOpiate_NonSelectiveNa: NovaScreen (NVS) G Protein-Coupled Receptor Assay for rat Opioid Receptor, Non-selective Sodium (Na+) Binding (AID 2283311)
# In short: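 Filtration radioligand binding on rat forebrain membrane preparations, read 1.5 h after dosing. Single-concentration 25 µM primary screen in duplicate, followed by singleton concentration series to 50 µM max for actives; DMSO baseline.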
# [14] = target: guinea pig Bradykinin Receptor B2 (BK2), BDKRB2 (gene 100135486) (UniProt O70526); assay: NVS_GPCR_gBK2: NovaScreen (NVS) G Protein-Coupled Receptor Assay for guinea pig Bradykinin Receptor B2 (BK2) (AID 2283292)
# In short: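 Guinea pig ileum membrane preparation incubated 1 h with radioligand and test chemical; bound counts measured after filtration. Primary duplicate screening at 25 uM, then singleton concentration series with a 50 uM top dose; DMSO as baseline.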
# [15] = target: rat Adrenergic Receptor, Beta (Adrb), Non-selective Binding, Adrb1 (gene 24925) (UniProt P18090); assay: NVS_GPCR_rAdrb_NonSelective: NovaScreen (NVS) G Protein-Coupled Receptor Assay for rat Adrenergic Receptor, Beta (Adrb), Non-selective Binding (AID 2283298)
# In short: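 Rat cortical membranes incubated 1 h with beta-adrenergic radioligand and test chemical; bound ligand measured by filtration and scintillation counting. Screen at 25 uM duplicate, then concentration series with 50 uM maximum; loss of signal versus DMSO.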
# [16] = target: rat Corticotropin Releasing Factor Receptor (CRF), Crhr1 (gene 58959) (UniProt P35353); assay: NVS_GPCR_rCRF: NovaScreen (NVS) G Protein-Coupled Receptor Assay for rat Corticotropin Releasing Factor Receptor (CRF) (AID 2283300)
# In short: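 Single-concentration (25 uM, duplicate) radioligand binding on rat cortical membrane preparations, counted by scintillation after 2 h. Activity scored as signal loss relative to DMSO negative control.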
# [17] = target: rat Neurotensin Receptor (NTS), Ntsr1 (gene 366274) (UniProt P20789); assay: NVS_GPCR_rNTS: NovaScreen (NVS) G Protein-Coupled Receptor Assay for rat Neurotensin Receptor (NTS) (AID 2283308)
# In short: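 Single-point duplicates at 25 uM, then concentration series to 50 uM max for hits, measured radioligand displacement on rat forebrain membrane preparations. Bound label counted by filtration scintillation at 1 h; signal loss relative to DMSO fitted.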
# [18] = target: rat Neurokinin-1 Receptor (NK1), Tacr1 (gene 24807) (UniProt P14600); assay: NVS_GPCR_rNK1: NovaScreen (NVS) G Protein-Coupled Receptor Assay for rat Neurokinin-1 Receptor (NK1) (AID 2283309)
# In short: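 Competitive radioligand binding to NK1 in rat submaxillary membranes, 1 h incubation, filtration and scintillation read-out. Compounds first screened at 25 uM in duplicate, then concentration-response for actives; signal loss relative to DMSO.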
# [19] = target: human Neonicotinoid receptor (NNR), CHRNA2 (gene 1135) (UniProt Q15822); assay: NVS_LGIC_hNNR_NBungSens: NovaScreen (NVS) Ligand-Gated Ion Channel Assay for human Neonicotinoid receptor (NNR) (AID 2283313)
# In short: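 Compounds first screened in duplicate at 25 uM, then actives re-tested in single-replicate dose series up to 50 uM. Binding measured as displacement of specific radioligand from neuroblastoma membrane receptors after 2 h, scintillation read on filters.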
# Chain of rat Adrenergic Receptor, Alpha 2 (Adra2), Non-selective Binding, Adra2a (gene 25083) (P22909 whole entry, looked up): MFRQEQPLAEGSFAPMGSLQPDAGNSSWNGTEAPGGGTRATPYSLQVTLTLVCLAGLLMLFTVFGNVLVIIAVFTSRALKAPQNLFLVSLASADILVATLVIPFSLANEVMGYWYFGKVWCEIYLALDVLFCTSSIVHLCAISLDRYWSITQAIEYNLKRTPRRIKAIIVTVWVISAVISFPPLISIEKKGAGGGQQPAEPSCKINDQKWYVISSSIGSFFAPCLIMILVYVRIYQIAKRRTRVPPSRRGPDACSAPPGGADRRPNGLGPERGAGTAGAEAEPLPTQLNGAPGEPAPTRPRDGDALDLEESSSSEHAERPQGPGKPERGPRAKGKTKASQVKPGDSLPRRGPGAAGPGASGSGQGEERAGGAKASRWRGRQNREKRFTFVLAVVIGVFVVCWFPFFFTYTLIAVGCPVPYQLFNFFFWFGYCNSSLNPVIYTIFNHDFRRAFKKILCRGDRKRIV
# Chain of rat Adrenergic, Alpha 1A Receptor (Adra1A), Adra1a (gene 29412) (P43140 whole entry, looked up): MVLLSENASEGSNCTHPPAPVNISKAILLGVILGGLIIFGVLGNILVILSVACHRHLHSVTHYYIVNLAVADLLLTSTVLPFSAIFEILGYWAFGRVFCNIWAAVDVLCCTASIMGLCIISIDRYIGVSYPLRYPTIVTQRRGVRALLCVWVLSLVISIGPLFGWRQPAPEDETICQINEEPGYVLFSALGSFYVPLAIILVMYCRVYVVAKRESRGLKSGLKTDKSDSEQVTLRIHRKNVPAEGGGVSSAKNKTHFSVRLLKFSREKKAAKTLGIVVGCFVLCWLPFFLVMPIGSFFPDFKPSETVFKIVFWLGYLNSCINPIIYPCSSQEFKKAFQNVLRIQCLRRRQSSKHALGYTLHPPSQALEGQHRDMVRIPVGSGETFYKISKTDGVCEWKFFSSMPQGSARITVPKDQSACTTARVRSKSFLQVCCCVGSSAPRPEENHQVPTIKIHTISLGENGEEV
# Chain of mouse Cholecystokinin, CCK2 Receptor (CCKB), Cckbr (gene 12426) (P56481 whole entry, looked up): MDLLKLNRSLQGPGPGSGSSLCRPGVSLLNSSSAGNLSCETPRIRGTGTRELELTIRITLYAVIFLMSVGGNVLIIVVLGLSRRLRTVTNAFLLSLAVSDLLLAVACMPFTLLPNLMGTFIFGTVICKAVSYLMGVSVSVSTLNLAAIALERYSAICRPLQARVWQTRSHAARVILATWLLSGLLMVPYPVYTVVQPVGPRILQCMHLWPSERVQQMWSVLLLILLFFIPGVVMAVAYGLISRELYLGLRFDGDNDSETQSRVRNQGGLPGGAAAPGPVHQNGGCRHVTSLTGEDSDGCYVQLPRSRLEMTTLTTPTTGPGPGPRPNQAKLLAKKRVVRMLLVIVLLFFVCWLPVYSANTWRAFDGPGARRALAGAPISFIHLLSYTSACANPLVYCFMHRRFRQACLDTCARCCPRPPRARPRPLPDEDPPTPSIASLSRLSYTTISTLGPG
# Chain of Adra2b (gene 24174) (P19328 whole entry, looked up): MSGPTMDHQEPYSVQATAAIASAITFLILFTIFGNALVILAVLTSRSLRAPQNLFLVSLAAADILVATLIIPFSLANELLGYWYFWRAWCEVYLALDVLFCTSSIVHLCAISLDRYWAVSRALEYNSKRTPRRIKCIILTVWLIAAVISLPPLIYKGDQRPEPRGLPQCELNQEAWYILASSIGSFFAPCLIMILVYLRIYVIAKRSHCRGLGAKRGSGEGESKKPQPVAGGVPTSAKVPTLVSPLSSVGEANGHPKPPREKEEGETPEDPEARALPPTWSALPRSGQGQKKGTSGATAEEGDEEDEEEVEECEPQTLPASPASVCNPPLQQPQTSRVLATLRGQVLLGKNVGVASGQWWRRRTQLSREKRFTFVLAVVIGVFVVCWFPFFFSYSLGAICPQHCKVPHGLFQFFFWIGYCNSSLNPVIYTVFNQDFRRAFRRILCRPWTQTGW
# Chain of rat Serotonin, 5-Hydroxytryptamine Receptor (5HT), Non-Selective Binding, Htr1a (gene 24473) (P19327 whole entry, looked up): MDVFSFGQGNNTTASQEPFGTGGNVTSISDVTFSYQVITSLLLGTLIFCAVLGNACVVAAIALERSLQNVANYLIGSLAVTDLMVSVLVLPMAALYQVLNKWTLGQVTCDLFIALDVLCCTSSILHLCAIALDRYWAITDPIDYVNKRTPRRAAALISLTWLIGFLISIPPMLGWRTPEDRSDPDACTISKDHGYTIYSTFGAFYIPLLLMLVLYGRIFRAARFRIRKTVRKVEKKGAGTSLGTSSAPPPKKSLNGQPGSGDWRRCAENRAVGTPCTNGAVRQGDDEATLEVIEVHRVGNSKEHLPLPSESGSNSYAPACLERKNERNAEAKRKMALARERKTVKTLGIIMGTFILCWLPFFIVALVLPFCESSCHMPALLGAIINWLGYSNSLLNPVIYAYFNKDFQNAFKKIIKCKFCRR
# Chain of guinea pig Serotonin, 5-Hydroxytryptamine Receptor 4 (5HT4), HTR4 (gene 100135548) (O70528 whole entry, looked up): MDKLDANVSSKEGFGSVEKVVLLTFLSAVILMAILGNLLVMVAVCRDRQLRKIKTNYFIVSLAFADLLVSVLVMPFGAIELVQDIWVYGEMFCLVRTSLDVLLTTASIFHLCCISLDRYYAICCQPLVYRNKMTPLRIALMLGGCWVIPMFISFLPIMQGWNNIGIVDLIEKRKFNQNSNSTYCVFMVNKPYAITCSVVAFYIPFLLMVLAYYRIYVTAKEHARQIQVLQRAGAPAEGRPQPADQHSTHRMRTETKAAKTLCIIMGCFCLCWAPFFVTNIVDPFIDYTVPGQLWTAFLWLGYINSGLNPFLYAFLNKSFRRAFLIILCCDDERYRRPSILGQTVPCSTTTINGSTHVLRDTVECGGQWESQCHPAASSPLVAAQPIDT
# Chain of rat Somatostatin Receptor (SST), Sstr1 (gene 25033) (P28646 whole entry, looked up): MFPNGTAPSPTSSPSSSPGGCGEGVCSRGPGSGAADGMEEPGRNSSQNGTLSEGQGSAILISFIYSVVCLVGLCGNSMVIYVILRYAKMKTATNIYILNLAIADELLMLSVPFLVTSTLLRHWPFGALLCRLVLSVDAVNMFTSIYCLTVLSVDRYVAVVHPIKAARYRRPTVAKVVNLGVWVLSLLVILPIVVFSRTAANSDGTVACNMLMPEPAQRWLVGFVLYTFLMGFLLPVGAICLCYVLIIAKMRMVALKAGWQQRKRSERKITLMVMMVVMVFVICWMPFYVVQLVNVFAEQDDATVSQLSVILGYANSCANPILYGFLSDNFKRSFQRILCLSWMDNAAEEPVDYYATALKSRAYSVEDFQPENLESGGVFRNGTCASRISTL
# Chain of rat Neurokinin-1 Receptor (NK1), Tacr1 (gene 24807) (P14600 whole entry, looked up): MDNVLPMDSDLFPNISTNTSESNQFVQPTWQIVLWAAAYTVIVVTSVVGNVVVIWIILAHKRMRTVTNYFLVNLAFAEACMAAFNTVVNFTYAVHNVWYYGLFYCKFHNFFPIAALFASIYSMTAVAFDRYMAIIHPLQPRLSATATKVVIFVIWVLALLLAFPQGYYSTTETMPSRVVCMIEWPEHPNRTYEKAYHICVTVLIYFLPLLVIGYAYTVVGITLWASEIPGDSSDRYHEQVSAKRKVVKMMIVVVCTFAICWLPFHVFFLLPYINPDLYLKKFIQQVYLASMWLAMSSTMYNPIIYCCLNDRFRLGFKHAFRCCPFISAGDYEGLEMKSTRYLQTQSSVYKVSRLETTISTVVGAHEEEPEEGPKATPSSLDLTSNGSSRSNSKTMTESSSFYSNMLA
# Chain of rat Neurokinin-3 Receptor (NK3), Tacr3 (gene 24808) (P16177 whole entry, looked up): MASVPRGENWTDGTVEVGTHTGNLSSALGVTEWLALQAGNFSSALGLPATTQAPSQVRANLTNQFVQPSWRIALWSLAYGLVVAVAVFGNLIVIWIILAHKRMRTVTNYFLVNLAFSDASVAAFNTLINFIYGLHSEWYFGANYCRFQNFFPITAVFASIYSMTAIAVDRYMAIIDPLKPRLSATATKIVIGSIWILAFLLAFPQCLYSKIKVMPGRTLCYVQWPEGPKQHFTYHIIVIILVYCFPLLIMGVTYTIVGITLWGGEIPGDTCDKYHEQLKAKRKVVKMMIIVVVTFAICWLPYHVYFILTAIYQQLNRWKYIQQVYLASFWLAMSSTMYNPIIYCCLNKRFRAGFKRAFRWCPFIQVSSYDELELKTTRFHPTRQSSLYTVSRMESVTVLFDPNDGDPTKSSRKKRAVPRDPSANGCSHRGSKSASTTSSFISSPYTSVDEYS
# Chain of rat Opioid Receptor, Non-selective Sodium (Na+) Binding, Oprm1 (gene 25601) (P33535 whole entry, looked up): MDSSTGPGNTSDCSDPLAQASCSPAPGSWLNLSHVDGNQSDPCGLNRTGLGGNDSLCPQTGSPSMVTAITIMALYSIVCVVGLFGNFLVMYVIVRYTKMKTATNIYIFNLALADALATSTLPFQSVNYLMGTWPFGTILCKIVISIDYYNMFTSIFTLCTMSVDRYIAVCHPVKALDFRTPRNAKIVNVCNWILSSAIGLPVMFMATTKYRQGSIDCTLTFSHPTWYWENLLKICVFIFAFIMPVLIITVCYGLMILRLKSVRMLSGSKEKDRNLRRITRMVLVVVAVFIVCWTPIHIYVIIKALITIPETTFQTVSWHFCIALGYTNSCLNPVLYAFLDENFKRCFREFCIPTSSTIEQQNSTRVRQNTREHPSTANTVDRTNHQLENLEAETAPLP
# Chain of rat Histamine Receptor (H3), Hrh3 (gene 85268) (Q9QYN8 whole entry, looked up): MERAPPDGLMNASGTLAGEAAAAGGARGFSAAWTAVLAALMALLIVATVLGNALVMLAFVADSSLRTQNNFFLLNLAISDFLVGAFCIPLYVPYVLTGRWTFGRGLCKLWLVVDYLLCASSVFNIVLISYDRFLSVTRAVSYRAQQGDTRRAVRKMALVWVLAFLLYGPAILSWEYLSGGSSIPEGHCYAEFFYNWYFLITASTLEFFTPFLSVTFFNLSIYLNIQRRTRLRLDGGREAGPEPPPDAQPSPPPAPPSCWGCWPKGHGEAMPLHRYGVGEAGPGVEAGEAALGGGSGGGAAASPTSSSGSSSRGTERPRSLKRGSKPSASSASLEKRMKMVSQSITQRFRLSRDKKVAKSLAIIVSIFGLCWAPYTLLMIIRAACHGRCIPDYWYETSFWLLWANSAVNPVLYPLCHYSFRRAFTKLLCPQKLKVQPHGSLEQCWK
smiles,measurement,setting,value
Cc1ccccc1N,AC50,[1],10.8 µM (active)
CC(C)(C)CC(C)(C)c1ccc(O)cc1,outcome,[2],inactive
COc1cc(-c2ccc(N)c(OC)c2)ccc1N,AC50,Adra2b (gene 24174),15.5 µM (active)
CCC(=O)C(CC(C)N(C)C)(c1ccccc1)c1ccccc1 (centres undefined),AC50,[3],7.26 µM (active)
same,AC50,[4],12 µM (active)
same,AC50,Adra2b (gene 24174),6.79 µM (active)
CC(=O)[O][Hg][c]1ccccc1,AC50,[2],25 µM (active)
same,AC50,[5],14.2 µM (active)
same,AC50,[3],19.8 µM (active)
same,AC50,[6],25 µM (active)
same,AC50,[7],3.43 µM (active)
same,AC50,[4],3.96 µM (active)
same,AC50,[8],38.5 µM (active)
same,AC50,[9],40.2 µM (active)
same,AC50,[10],10.8 µM (active)
same,AC50,Adra2b (gene 24174),11.9 µM (active)
same,outcome,[11],inactive
same,AC50,[12],16.8 µM (active)
same,AC50,[13],30 µM (active)
same,AC50,[1],5.92 µM (active)
C=C(C)C(=O)[O][Sn]([CH2]CCC)([CH2]CCC)[CH2]CCC,AC50,[14],12 µM (active)
same,AC50,[2],2.88 µM (active)
same,AC50,[5],2.78 µM (active)
same,AC50,[3],13.8 µM (active)
same,AC50,[6],13 µM (active)
same,AC50,[7],4.59 µM (active)
same,AC50,[15],20.5 µM (active)
same,AC50,[4],3.25 µM (active)
same,outcome,[16],inactive
same,AC50,[9],25 µM (active)
same,AC50,[10],4.13 µM (active)
same,AC50,Adra2b (gene 24174),3.08 µM (active)
same,AC50,[11],18.1 µM (active)
same,outcome,[17],inactive
same,AC50,[12],1.4 µM (active)
same,AC50,[13],8.6 µM (active)
same,AC50,[1],12.8 µM (active)
O=C(Nc1ccc2[nH]ccc2c1)c1cc2cc(F)ccc2n1Cc1cccc(F)c1,outcome,[14],inactive
C[C@@H]1C[C@@H]([C@H](O)CC2CC(=O)NC(=O)C2)C(=O)[C@@H](C)C1,outcome,[18],inactive
CCN1CCC2(CC1)COc1cc3c(cc12)N(C(=O)c1ccc(-c2ccc(-c4nnc(C)o4)cc2C)cc1)CC3,AC50,[5],2.96 µM (active)
same,AC50,[3],23.4 µM (active)
same,AC50,[6],16.4 µM (active)
same,AC50,[7],10.9 µM (active)
same,AC50,[4],18.6 µM (active)
same,AC50,Adra2b (gene 24174),10.1 µM (active)
same,AC50,[18],10.7 µM (active)
same,AC50,[19],5.41 µM (active)
O=C1C2(Cl)C3(Cl)C4(Cl)C(Cl)(Cl)C5(Cl)C3(Cl)C1(Cl)C5(Cl)C24Cl (centres undefined),outcome,[8],inactive
O=[N+]([O-])c1ccc(O)c([N+](=O)[O-])c1,AC50,[2],25 µM (active)
